Source: PubChem BioAssay (NCI)
Several values for one entry are separate records, joined by “and”; a condition that tells them apart may be missing. Equal entries are not always repeated. This is part of a sample that, as a whole, favours compounds with a hit. Of some 83,000 tested, about 20% had one in any assay.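 Each cell line was grown in a 96-well plate and treated with one concentration of compound for 48 hours. Values below 10 were considered active.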 Activity calls are given as the source filed them.

The compounds below were run on MCF7 breast (assay: NCI-60 one-dose screen, 48 h (100 = growth as untreated, 0 = no growth, -100 = all killed)). Conditions: 10 µM unless noted.
In the case of `CSc1nc(Br)nc2ncn(C3CC(Oc4ccc(C)cc4)C(COc4ccc(C)cc4)O3)c12` (centres undefined), the growth is reported as 64.8% [100 µM] (inactive) and -36.2% [100 µM] (active).
For `CC(C)=CCc1c(OC(=O)c2c(C)cc(O)cc2O)cc(CO)c(CO)c1O`, the growth was -58.6% [100 µM] (active) and -100% [100 µM] (active).
`CCC(C)C1(O)OC2CC3(C)OC(=CC3=O)/C(C)=C\C3OC(=O)C1(C)C32` (centres undefined) was tested, and the growth was -50% [100 µM] (active) and -100% [100 µM] (active).
`CC1OC23CCCCC2C(C#N)(C#N)C1(C#N)C(=N)O3` (centres undefined) was tested, and the growth was -34% [100 µM] (active).
`COc1ccc2nc(NC(=O)/C(C#N)=C/c3ccccc3)sc2c1` was tested, and the growth was 4.79% [100 µM] (active) and 1.62% [100 µM] (active).
`CC1CC(=O)N(N(C)C)C(C#N)(C#N)C1(C#N)C#N` (centres undefined) was tested, and the growth was -67.7% [100 µM] (active) and -85.9% [100 µM] (active).
In the case of `CCOC(=O)c1cc(C)nc2c1c(=O)n(-c1ccccc1)c(=O)n2CCCCN1CCN(c2ncccn2)CC1`, the growth is reported as 100% [100 µM] (inactive) and 90.8% [100 µM] (inactive).
With `CC(=O)C1=C(C)N2C(=NC3=C(CCc4ccccc43)C2c2cccc(Br)c2)S1` (centres undefined) the growth was 35.9% [100 µM] (inactive) and 33.8% [100 µM] (inactive).
`COc1ccc(C)cc1NC(=S)C#N` was tested, and the growth was 77.9% [100 µM] (inactive) and 4.98% [100 µM] (active).
With `C=CC1=C(C)C2=NC1=CC1=NC(=C(CC)/C1=C\O)C=C1N=C3C(=C1C)C(=O)[C@H](C(=O)OC)C3=C1NC(=C2)[C@@H](C)[C@@H]1CCC(=O)O` the growth was 16.5% [100 µM] (inactive) and 5.87% [100 µM] (active).
For `COc1c2c(c3c(c1OC)c(=O)c1ccccc1n3C)OCO2`, the growth was 81.3% [100 µM] (inactive).
In the case of `O=C(Nc1cccc(NC(=O)C(=O)C2CCC3=C(Sc4ccccc4N3)C2=O)n1)C(=O)C1CCC2=C(Sc3ccccc3N2)C1=O` (centres undefined), the growth is reported as 51.4% [100 µM] (inactive) and 4.4% [100 µM] (active).
With `COC(=O)C(C(=O)C(=O)Nc1c(C)cccc1C(C)(C)C)c1nc2ccc(Cl)cc2[nH]c1=O` (centres undefined) the growth was 69.9% [100 µM] (inactive) and 60.9% [100 µM] (inactive).
For `CC1CC(C(=O)OC2OC(COC3OC(CO)C(OC4OC(C)C(O)C(O)C4O)C(O)C3O)C(O)C(O)C2O)C2CCC3(C)C(=CCC4(C)C3CCC3C(C)(CO)C(O)C(O)CC34C)C2C1C` (centres undefined), the growth was -87.6% [100 µM] (active) and -100% [100 µM] (active).
